# According to the supplement of paper PMC12282887:
# ± gives the standard deviation of the averaged measurements.
# What was measured:
# Test in all cases: promoter activity interaction Z-score (Lux/OD deviation from empty-vector control); higher = stronger promoter induction by the compound
# [1] = system: E. coli BW25113 acrABp lux reporter
# Procedure, shortened: (§1)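 Wild-type E. coli BW25113 and three single-gene deletion strains, each carrying a low-copy luxCDABE promoter reporter, were grown at 37°C in 40 µl LB Lennox per well of a 384-well plate. Every compound was applied at four 1:2 dilutions in biological duplicates, and OD600 and luminescence were read every 30 min for 12 h. Integration covered 0–8 h for wild type and 1–9 h for deletion strains, and wells under 10% of the median growth value were removed. Scores are Z-transformed residuals of growth-normalised luminescence fitted against a control.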
# [2] = system: E. coli BW25113 marRABp lux reporter
# Procedure, shortened: as §1
# [3] = system: E. coli BW25113 micFp lux reporter
# Procedure, shortened: as §1
# [4] = system: E. coli BW25113 ompFp lux reporter
# Procedure, shortened: as §1
# [5] = system: E. coli BW25113 robp lux reporter
# Procedure, shortened: as §1
# [6] = system: E. coli BW25113 soxSp lux reporter
# Procedure, shortened: as §1
# [7] = system: E. coli BW25113 tolCp lux reporter
# Procedure, shortened: as §1
# [8] = 0.062 µg/ml, genetic background: wild type
# [9] = 0.062 µg/ml, genetic background: ΔmarA
# [10] = 0.062 µg/ml, genetic background: Δrob
# [11] = 0.062 µg/ml, genetic background: ΔsoxS
# [12] = 0.12 µg/ml, genetic background: wild type
# [13] = 0.12 µg/ml, genetic background: ΔmarA
# [14] = 0.12 µg/ml, genetic background: Δrob
# [15] = 0.12 µg/ml, genetic background: ΔsoxS
# [16] = 0.25 µg/ml, genetic background: wild type
# [17] = 0.25 µg/ml, genetic background: ΔmarA
# [18] = 0.25 µg/ml, genetic background: Δrob
# [19] = 0.25 µg/ml, genetic background: ΔsoxS
# [20] = 0.49 µg/ml, genetic background: wild type
# [21] = 0.49 µg/ml, genetic background: ΔmarA
# [22] = 0.49 µg/ml, genetic background: Δrob
# [23] = 0.49 µg/ml, genetic background: ΔsoxS
structure (smiles),measurement,setting,value
CN(C)c1ccc(O)c2c1C[C@H]1C[C@H]3[C@H](N(C)C)C(O)=C(C(N)=O)C(=O)[C@@]3(O)C(O)=C1C2=O [Minocycline],promoter activity interaction Z-score,[1]; [8],-0.0516 ± 0.1
same,promoter activity interaction Z-score,[1]; [9],0.0987 ± 0.99
same,promoter activity interaction Z-score,[1]; [10],0.189 ± 0.07
same,promoter activity interaction Z-score,[1]; [11],-0.577 ± 0.76
same,promoter activity interaction Z-score,[1]; [12],0.0573 ± 0.042
same,promoter activity interaction Z-score,[1]; [13],0.356 ± 1.1
same,promoter activity interaction Z-score,[1]; [14],0.339 ± 0.34
same,promoter activity interaction Z-score,[1]; [15],0.263 ± 0.16
same,promoter activity interaction Z-score,[1]; [16],0.223 ± 0.18
same,promoter activity interaction Z-score,[1]; [17],0.273 ± 0.88
same,promoter activity interaction Z-score,[1]; [18],0.387 ± 0.58
same,promoter activity interaction Z-score,[1]; [19],0.196 ± 0.47
same,promoter activity interaction Z-score,[1]; [20],2.47 ± 0.56
same,promoter activity interaction Z-score,[1]; [21],0.55 ± 0.59
same,promoter activity interaction Z-score,[1]; [22],2.62 ± 0.41
same,promoter activity interaction Z-score,[1]; [23],2.95 ± 1.3
same,promoter activity interaction Z-score,[2]; [8],-0.0844 ± 0.21
same,promoter activity interaction Z-score,[2]; [9],0.0361 ± 0.21
same,promoter activity interaction Z-score,[2]; [10],0.129 ± 0.094
same,promoter activity interaction Z-score,[2]; [11],-0.0813 ± 0.0076
same,promoter activity interaction Z-score,[2]; [12],0.341 ± 0.081
same,promoter activity interaction Z-score,[2]; [13],0.0649 ± 0.098
same,promoter activity interaction Z-score,[2]; [14],0.115 ± 0.4
same,promoter activity interaction Z-score,[2]; [15],0.221 ± 0.22
same,promoter activity interaction Z-score,[2]; [16],0.449 ± 0.55
same,promoter activity interaction Z-score,[2]; [17],0.264 ± 0.17
same,promoter activity interaction Z-score,[2]; [18],0.436 ± 0.19
same,promoter activity interaction Z-score,[2]; [19],0.173 ± 0.13
same,promoter activity interaction Z-score,[2]; [20],3.58 ± 0.53
same,promoter activity interaction Z-score,[2]; [21],3.1 ± 1.2
same,promoter activity interaction Z-score,[2]; [22],1.07 ± 0.62
same,promoter activity interaction Z-score,[2]; [23],2.67 ± 0.47
same,promoter activity interaction Z-score,[3]; [8],0.172 ± 0.028
same,promoter activity interaction Z-score,[3]; [9],-0.151 ± 0.19
same,promoter activity interaction Z-score,[3]; [10],0.0108 ± 0.022
same,promoter activity interaction Z-score,[3]; [11],-0.429 ± 0.019
same,promoter activity interaction Z-score,[3]; [12],0.33 ± 0.72
same,promoter activity interaction Z-score,[3]; [13],-0.0481 ± 0.0079
same,promoter activity interaction Z-score,[3]; [14],-0.075 ± 0.12
same,promoter activity interaction Z-score,[3]; [15],0.127 ± 0.026
same,promoter activity interaction Z-score,[3]; [16],0.933 ± 0.82
same,promoter activity interaction Z-score,[3]; [17],-0.106 ± 0.069
same,promoter activity interaction Z-score,[3]; [18],0.138 ± 0.07
same,promoter activity interaction Z-score,[3]; [19],-0.0781 ± 0.17
same,promoter activity interaction Z-score,[3]; [20],1.77 ± 1.9
same,promoter activity interaction Z-score,[3]; [21],0.182 ± 0.15
same,promoter activity interaction Z-score,[3]; [22],0.0732 ± 0.00089
same,promoter activity interaction Z-score,[3]; [23],0.743 ± 0.81
same,promoter activity interaction Z-score,[4]; [8],0.0637 ± 0.43
same,promoter activity interaction Z-score,[4]; [9],-0.699 ± 0.25
same,promoter activity interaction Z-score,[4]; [10],0.129 ± 0.49
same,promoter activity interaction Z-score,[4]; [11],-0.457 ± 0.12
same,promoter activity interaction Z-score,[4]; [12],0.41 ± 0.83
same,promoter activity interaction Z-score,[4]; [13],0.0821 ± 0.38
same,promoter activity interaction Z-score,[4]; [14],0.365 ± 0.77
same,promoter activity interaction Z-score,[4]; [15],0.49 ± 0.25
same,promoter activity interaction Z-score,[4]; [16],0.511 ± 0.43
same,promoter activity interaction Z-score,[4]; [17],-0.386 ± 0.46
same,promoter activity interaction Z-score,[4]; [18],0.978 ± 0.71
same,promoter activity interaction Z-score,[4]; [19],0.461 ± 0.59
same,promoter activity interaction Z-score,[4]; [20],1.65 ± 0.69
same,promoter activity interaction Z-score,[4]; [21],1.7 ± 0.75
same,promoter activity interaction Z-score,[4]; [22],1.71 ± 1.5
same,promoter activity interaction Z-score,[4]; [23],2.93 ± 0.19
same,promoter activity interaction Z-score,[5]; [8],-0.379 ± 0.35
same,promoter activity interaction Z-score,[5]; [9],-0.0848 ± 0.76
same,promoter activity interaction Z-score,[5]; [10],0.746 ± 0.51
same,promoter activity interaction Z-score,[5]; [11],-0.6221 ± 0.0048
same,promoter activity interaction Z-score,[5]; [12],0.195 ± 0.02
same,promoter activity interaction Z-score,[5]; [13],0.369 ± 0.11
same,promoter activity interaction Z-score,[5]; [14],0.83 ± 0.12
same,promoter activity interaction Z-score,[5]; [15],0.357 ± 0.091
same,promoter activity interaction Z-score,[5]; [16],0.736 ± 1.1
same,promoter activity interaction Z-score,[5]; [17],0.349 ± 0.033
same,promoter activity interaction Z-score,[5]; [18],1.12 ± 0.15
same,promoter activity interaction Z-score,[5]; [19],-0.142 ± 0.44
same,promoter activity interaction Z-score,[5]; [20],0.715 ± 0.67
same,promoter activity interaction Z-score,[5]; [21],0.586 ± 0.056
same,promoter activity interaction Z-score,[5]; [22],0.685 ± 1.6
same,promoter activity interaction Z-score,[5]; [23],0.64 ± 1.7
same,promoter activity interaction Z-score,[6]; [8],0.269 ± 0.16
same,promoter activity interaction Z-score,[6]; [9],-0.245 ± 0.04
same,promoter activity interaction Z-score,[6]; [10],0.0739 ± 0.0036
same,promoter activity interaction Z-score,[6]; [11],-0.185 ± 0.069
same,promoter activity interaction Z-score,[6]; [12],0.291 ± 0.56
same,promoter activity interaction Z-score,[6]; [13],0.0029 ± 0.014
same,promoter activity interaction Z-score,[6]; [14],-0.102 ± 0.055
same,promoter activity interaction Z-score,[6]; [15],0.203 ± 0.098
same,promoter activity interaction Z-score,[6]; [16],0.499 ± 0.44
same,promoter activity interaction Z-score,[6]; [17],-0.0485 ± 0.1
same,promoter activity interaction Z-score,[6]; [18],0.0791 ± 0.26
same,promoter activity interaction Z-score,[6]; [19],-0.114 ± 0.015
same,promoter activity interaction Z-score,[6]; [20],0.538 ± 0.72
same,promoter activity interaction Z-score,[6]; [21],0.583 ± 0.97
same,promoter activity interaction Z-score,[6]; [22],0.542 ± 0.91
same,promoter activity interaction Z-score,[6]; [23],0.336 ± 0.25
same,promoter activity interaction Z-score,[7]; [8],-0.706 ± 0.049
same,promoter activity interaction Z-score,[7]; [9],-0.479 ± 0.52
same,promoter activity interaction Z-score,[7]; [10],-0.423 ± 0.84
same,promoter activity interaction Z-score,[7]; [11],-0.991 ± 0.75
same,promoter activity interaction Z-score,[7]; [12],0.000824 ± 0.27
same,promoter activity interaction Z-score,[7]; [13],-0.0931 ± 0.19
same,promoter activity interaction Z-score,[7]; [14],-0.00328 ± 1.2
same,promoter activity interaction Z-score,[7]; [15],0.557 ± 0.39
same,promoter activity interaction Z-score,[7]; [16],-0.22 ± 0.98
same,promoter activity interaction Z-score,[7]; [17],-0.201 ± 0.28
same,promoter activity interaction Z-score,[7]; [18],0.646 ± 0.087
same,promoter activity interaction Z-score,[7]; [19],-0.226 ± 0.84
same,promoter activity interaction Z-score,[7]; [20],-0.114 ± 0.25
same,promoter activity interaction Z-score,[7]; [21],0.0123 ± 0.63
same,promoter activity interaction Z-score,[7]; [22],0.966 ± 0.27
same,promoter activity interaction Z-score,[7]; [23],0.526 ± 0.79
